Consider 104 compounds from ChEMBL document CHEMBL4513216, “Probing the Open Global Health Chemical Diversity Library for Multistage-Active Starting Points for Next-Generation Antimalarials” (ACS Infect Dis, 2020).

In all, about 69,000 compounds went through this assay and about 8,600 (12%) showed an effect of 50% or more. For the sample, strong results were picked, then their nearest neighbours and some compounds at random.

The subject of the experiment is Plasmodium berghei. Briefly: Screen against P. berghei liver stage (PbLuc), transformed with Luciferase, at 10uM. It is filed as functional, HepG2. The settings on record: tested at 10 uM.
In the case of `Cc1nccc(-c2cccc(-c3ccn(CC4CCNC4)n3)c2)n1` (centres undefined), the INHIBITION turned out to be 47.2%.
For the compound `CCn1nc(C)c(CN2CCC(c3ccc(C(=O)O)cc3)C2)c1C` (centres undefined), the INHIBITION is reported as 27.9%.
As for `NC(=O)c1cc(C2CCCN(C(=O)CCc3cccs3)C2)n[nH]1` (centres undefined), the figure is 17.5%; as for `Cc1ccncc1C(=O)N1C[C@@H]2CN(c3ncccn3)C[C@]2(C(=O)O)C1`, 7.65%.
For `c1cnc(N2C[C@@H]3COC[C@]3(COCC3CCCC3)C2)nc1`, the INHIBITION is recorded as 15.4%.
In the case of `CNC(=O)CN1CCC(NC(=O)N(C)Cc2c(C)noc2C)CC1` it was 34.25%; in that of `Cc1cc(NCCc2nc(C)cs2)nc(-c2cccnc2)n1`, -25.1%; in that of `Cc1nc(C)n(CC2CCCN2CCC(=O)N2CCCCC2)n1` (centres undefined), -8.11%.
Regarding `COc1ncc(NCc2ccc(F)cc2)cc1C(N)=O`, the INHIBITION is on record as -5.1%.
In the case of `CCOc1ncnc2c1CCN(Cc1csc(C)n1)CC2` it was 1.94%.
Regarding `CCC(=O)N1CCc2nc(N3CCOCC3)nc(N(C)C)c2CC1`, the INHIBITION is listed as 45.2%.
`CN(Cc1ccco1)C[C@H]1OC[C@@H]2CN(c3ncc(F)cn3)CC[C@@H]21`: the INHIBITION is 58.3%.
Take `CN(CCN1CCOCC1)C(=O)CCc1cccc(Cl)c1`: the INHIBITION is -3.16%.
As for `O=C(Nc1ccccn1)NC1CCN(c2ccccc2OC(F)F)C1` (centres undefined), the figure is 67.8%.
For `CN(Cc1cnc(N)nc1)C(=O)c1coc(COc2ccccc2)n1`, the INHIBITION was 27.6%.
As for `c1cc(CN2CCC3(CCOCC3COCC3CC3)CC2)ccn1` (centres undefined), the figure is -20.8%; as for `O=C(c1ccsc1)N1CCCC(c2cc(C(F)(F)F)[nH]n2)C1` (centres undefined), 57.2%; as for `CNC(=O)Cc1ccc(NC(=O)NCc2nc(C)sc2C)cc1`, 52.2%.
As for `O=C1CC2(CCCC2)CC(=O)N1Cc1nccs1`, the figure is 28.4%.
Take `CN(C)Cc1ccc(C2CCCCN2C(=O)c2cc(=O)[nH]c(=O)[nH]2)cc1` (centres undefined): the INHIBITION was determined as 16.7%.
As for `O=C(CS(=O)(=O)Cc1cc(Cl)c2c(c1)OCCCO2)NCC1CC1`, the figure is 60.5%; as for `Cc1ccc(NC2CCN(C(=O)Cc3ccc(C)s3)CC2)nn1`, 27.8%.
For the compound `CCC(CC)c1nnc(NC(=O)N2CCC(C(N)=O)CC2)s1`, the INHIBITION is on record as 12.6%.
In the case of `N#Cc1c(Cl)nsc1NCc1ccc(N2CCC(CO)CC2)cc1` it was 30.9%.
As for `CCc1ncc(C(=O)N2CC[C@H]3CC[C@@H](C2)N3C)cn1`, the figure is 61.4%; as for `COc1ccc(CN2CCC3(CC(=O)N(c4cncnc4)C3)C2)cc1` (centres undefined), 42.6%.
As for `CC(=O)N1CCN(C(=O)Nc2ccccc2Cl)[C@H]2CS(=O)(=O)C[C@H]21`, the figure is 72%; as for `CCC(=O)NS(=O)(=O)c1cccnc1Nc1cccc(Cl)c1Cl`, 42.6%; as for `CC[C@@H]1N(Cc2nccs2)CCC[C@]12CCC(=O)N2C`, -27%.
Turning to `Cc1nc(CN2CCO[C@H]3[C@@H](OCc4cccnc4)CC[C@@H]32)cs1`, the INHIBITION is reported as 14.6%.
Take `CC(C)N1CCN(c2ccc3ccc(C(=O)NC4CCCC4)cn23)CC1`: the INHIBITION was -7.28%.
For `O=C(NCc1nnc2n1CCC2)c1cn(-c2cccc(Br)c2)nn1`, the INHIBITION was 35.7%.
For `COc1ccc2c(c1)[nH]c1c(N(C)CC3OCCO3)ncnc12`, the INHIBITION is listed as -13.6%.
As to `CN1CCN(c2ccc3ccc(C(=O)N4CCCO4)cn23)CC1`, the INHIBITION is on record as 51.2%.
In the case of `CCC[C@H]1CN(Cc2cscn2)C[C@@H]1NC(=O)C1(COC)CCC1` it was 48.5%; in that of `Cc1cccc(-c2nnn3c2COC(CNC(=O)N2CCCC2)C3)c1` (centres undefined), 62.9%; in that of `COc1ncccc1CN1C[C@@H]2COC[C@]2(COCC(=O)N(C)C)C1`, -3.52%.
Turning to `CCOC(=O)CNC(=O)Cn1c(-c2ccoc2)nc(C)c1C`, the INHIBITION is listed as 8.52%.
As for `Cc1cc2c(=O)n(CCSc3ncn[nH]3)cnc2s1`, the figure is 29.4%; as for `CS(=O)(=O)N[C@@H]1CN(C(=O)c2ccccn2)C[C@@H]2CCCO[C@@H]21`, 34.6%.
In the case of `N#Cc1ccc2c(c1)CN(C(=O)c1nc[nH]n1)C2c1cnco1` (centres undefined) it was 64.5%; in that of `COC(=O)c1ccc(N2CCC(c3ccccc3)CC2)nn1`, -18.5%.
Consider `CN(Cc1ccco1)C1CCC12CCN(C(=O)C1CCOCC1)CC2` (centres undefined), for which the INHIBITION was 43.2%.
In the case of `Cc1nc(C)n(CC2CCCN(CCCc3ccccc3)C2)n1` (centres undefined), the INHIBITION is on record as 44.3%.
As for `COCC(=O)N1C[C@H]2CNC[C@@]2(C(=O)NCc2snnc2C)C1`, the INHIBITION is listed as -21.8%.
On to `Cc1nnc(CN(Cc2ccc3c(c2)OCO3)C2CCC(C)CC2)o1` (centres undefined), for which the INHIBITION was -45.9%.
As to `CCOc1ccc(CNC(C)c2c(C)nn(C)c2C)cc1` (centres undefined), the INHIBITION is on record as -88.5%.
In the case of `CCOc1ccc2cc(C(=O)NCCC(=O)N(C)C)[nH]c2c1` it was -5.22%; in that of `Cn1cc(CN2CCC3(CC2)CCN(Cc2ccccn2)CC3)cn1`, 41.2%; in that of `Cc1nc[nH]c1CN(C)CC1CCCN(CCc2ccc(Cl)cc2)C1` (centres undefined), 33.7%.
As for `CN(C)C(=O)[C@H]1C[C@H]2OCC[C@H]2N(Cc2ccc3c(c2)OCO3)C1`, the figure is 28.7%; as for `Cc1nccn1CCN(C)c1cc(C(C)C)nc2ccnn12`, 51.3%.
As for `CS(=O)(=O)c1snnc1C1CCN(Cc2ccncc2)CC1`, the figure is 67.7%.
As to `Cc1ccc(C)c(Sc2nccn(C)c2=O)c1`, the INHIBITION is reported as -13.1%.
As to `O=C(CC1CCC2(CC1)CCN(Cc1cccnc1)CC2)N1CC=CC1`, the INHIBITION turned out to be -4.32%.
Regarding `CC(O)CNCc1c(C(C)C)nn(C)c1N1CCOCC1` (centres undefined), the INHIBITION is 3.8%.
Take `O=c1[nH]nc(CCCN2CCOCC2)n1-c1ccc(F)cc1F`: the INHIBITION is reported as 39.4%.
On to `Cc1nn(C)c2c(NCc3cccnc3)nc(C(C)C)nc12`, for which the INHIBITION is -34%.
In the case of `CNC(=O)NC(=O)CN1CCC(c2c[nH]c3ccc(OC)cc23)CC1` it was 15.1%.
As for `Cc1ccc(CN(CCCN2CCOCC2)Cc2cnn(C)c2)o1`, the figure is 30.15%.
As to `CCN1CCC2(CC1)CC(NC(=O)N(C)C)c1cc(C)ccc12` (centres undefined), the INHIBITION was 12.2%.
As for `CCc1ccc(C(=O)N2CCCCC2Cn2cccn2)o1` (centres undefined), the figure is -2.35%.
In the case of `CCN1CCC2(CC1)CC(NC(=O)c1ccnnc1)c1ccccc12` (centres undefined) it was -9.42%; in that of `Cc1nc([C@H]2C[C@@H]3CCN(Cc4scnc4C)C[C@H]3O2)no1`, 88%.
As for `Cc1c(-c2ccccc2)nc2c(c(C)c(C)n2CCN(C)C)c1N`, the figure is -19.4%; as for `CC(=O)NC1CCCN(C(=O)NCc2cccnc2)C1` (centres undefined), -51.5%.
For `CCS(=O)(=O)c1ccc(N2CCC(N)CC2)cc1`, the INHIBITION came to 12.2%.
For the compound `CC(O)CN1CCC(CN(C)CCC(=O)NC2CCCCC2)CC1` (centres undefined), the INHIBITION was 19.7%.
Take `CCn1ccnc1CN1CCCC1c1c(C)nn(C)c1OC` (centres undefined): the INHIBITION is 65.4%.
As for `CCS(=O)(=O)N1C[C@@H](OCc2cccnc2)[C@H]2OCCC[C@H]21`, the figure is 44.9%; as for `CCn1cc(CN2CCCC3(CCC(=O)N(CCC(C)C)C3)C2)cn1` (centres undefined), 65.2%; as for `CN(C)C(=O)N1CCCC2(CCN(Cc3ccc(Cl)c(F)c3)C2)C1` (centres undefined), 16.9%.
For `Cc1ccc(C(=O)N(C)CC(=O)Nc2cccc(C)n2)cn1`, the INHIBITION came out at 16.8%.
As for `CNC(=O)Cc1ccccc1NC(=O)C1CCCC1`, the figure is 42.6%; as for `O=C(c1ccccn1)N(CCO)Cc1cc(Br)ccc1F`, -0.759%.
For the compound `Cc1nonc1CN1CC[C@@](O)(C2CCC2)[C@H](C)C1`, the INHIBITION is 21.9%.
As for `O=C(O)c1ccnc2c(Br)cccc12`, the figure is 9.32%.
As for `O=C(NCCCN1CCCC1=O)c1ccc(-n2ccc3ccccc32)s1`, the figure is -45.5%.
As for `CCN1CCOC(CNCc2cnc(C(C)(C)C)s2)C1` (centres undefined), the figure is 46.5%; as for `OC1(Cn2ccc3ncccc32)CCN(Cc2cccs2)CC1`, 64.1%; as for `Clc1nc2ccccn2c1CNCC1CN(C2CC2)CCO1` (centres undefined), -34.4%.
For `CN(CCCSc1ccccc1)C(=O)Cn1ncc(N(C)C)cc1=O`, the INHIBITION is recorded as 31.7%.
In the case of `O[C@H]1Cc2ccccc2[C@H]1n1ccnc1-c1cc2n(n1)CCNC2` it was 67.6%; in that of `CCC(CC)CN1CCC(n2cc(C3CCCC3)nn2)CC1`, 60.4%.
As for `Cc1cc(CN(C)C(=O)NC(C)Cc2ccco2)no1` (centres undefined), the figure is 34.2%; as for `Cc1nc2c(c(NCc3ccc(-c4ccccn4)s3)n1)CCNCC2`, 32.2%.
In the case of `O=C(c1ccncc1)N1CCN(c2ccc(F)cc2Cl)CC1` it was 23.8%; in that of `CN1CC(C(=O)NCCc2ccc3c(c2)OCCO3)CC1=O` (centres undefined), 27.7%.
Take `O=c1[nH]ncc(NCCOc2ccc3c(c2)CCC3)c1Cl`: the INHIBITION was 77.1%.
In the case of `Cc1c(Cl)c(C(=O)NCc2ccc(F)cc2)nn1C` it was -6.18%.
As for `CCc1noc(CN(C)Cc2cc3ccc(Cl)cc3[nH]c2=O)n1`, the figure is -4.37%; as for `CN(C)C(=O)c1cc2c(s1)CCN(C(=O)CCCN1CCCCC1)C2`, 71.5%; as for `CNCC(=O)N1CCCC1c1cncc(Oc2ccc(F)cc2)n1` (centres undefined), 38.2%.
In the case of `O=C(NCc1ccccc1)N1CCn2c(Cn3cccn3)cnc2C1` it was 39.2%.
`Cn1cnnc1C1CCCN(C(=O)c2cc3ccccc3[nH]2)C1` (centres undefined): the INHIBITION is reported as -8.11%.
In the case of `Fc1ccc(-c2n[nH]cc2-c2ccnc(NCCN3CCCC3)n2)cc1`, the INHIBITION is reported as 35.3%.
With `COc1cc(CNC(=O)COC2CCCC2)ccc1O`, the INHIBITION is 9.06%.
In the case of `Cc1ccccc1-n1cc(-c2ccnc(NC(CO)C(C)C)n2)cn1` (centres undefined) it was 95.7%; in that of `Cc1cnn(CC2CN(Cc3cccnc3)CCO2)c1` (centres undefined), -7.81%.
In the case of `COCCN1CCc2cc(C(=O)O)c(-c3ccoc3)nc2CC1` it was 42.7%; in that of `Clc1ccccc1Cc1noc(CN2CCCC(CN3CCCC3)C2)n1` (centres undefined), 42.8%; in that of `CC(Cn1cccn1)Nc1cnc2ccccc2n1` (centres undefined), 24.2%.
In the case of `Cc1nnc2n1CCN(C(=O)c1cn(-c3ccc(F)cc3)nn1)C2` it was -6.39%.
For the compound `O=C(c1cscn1)N1CCc2ncnc(-c3cccnc3)c2CC1`, the INHIBITION was determined as 23.6%.
